In PubChem BioAssay one finds inhibition data, which are given here for 40 molecules.

In general, inhibition refers to the share of the control response that was lost under treatment.

Values without a mark were called inactive. How the calls were made is not given here.

In the test the target is Pantothenate synthetase (Mycobacterium tuberculosis (strain ATCC 25618 / H37Rv)) (UniProt P9WIL5). In words: Recombinant Mtb pantothenate synthetase (PanC) inhibitors, coupled enzyme, confirmatory (AID 375).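 Further: 0% = full reaction with vehicle and 100% = no enzyme background.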 Particulars: coupled enzyme assay; at 10 µM, active compounds read high.
Sequence of Pantothenate synthetase (Mycobacterium tuberculosis (strain ATCC 25618 / H37Rv)) (P9WIL5 whole entry, looked up): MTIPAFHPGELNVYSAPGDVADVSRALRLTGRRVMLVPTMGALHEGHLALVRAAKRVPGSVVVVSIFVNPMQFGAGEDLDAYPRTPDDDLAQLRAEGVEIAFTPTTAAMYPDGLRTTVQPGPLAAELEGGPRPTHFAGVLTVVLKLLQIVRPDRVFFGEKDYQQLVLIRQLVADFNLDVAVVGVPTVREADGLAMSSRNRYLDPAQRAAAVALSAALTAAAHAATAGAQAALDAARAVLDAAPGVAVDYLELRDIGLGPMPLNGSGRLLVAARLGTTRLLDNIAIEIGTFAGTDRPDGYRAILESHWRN
`O=C1OCCC1NC1=NCCC1` (stereo not given): the inhibition was 0%.
For `CN1C(=O)N(C)C(=O)C2(Cc3ccccc3N3CCOCC32)C1=O` (stereo not given) the value was 0%; for `O=c1[nH]c(=O)n(Cc2ccco2)c(O)c1C=NCCCn1ccnc1`, 0%.
As for `CC1CCC(C(=O)NC(C(=O)N2CCC3(CC2)OCCO3)C(C)C)CC1` (stereo not given), the figure is 3%; as for `COc1ccccc1N1CCN(Cc2cccc(OC)c2O)CC1`, 0%; as for `O=C1CC(c2ccccc2)CC(O)=C1C=NCCN1CCN(C(=O)Cc2ccccc2)CC1` (stereo not given), 0%.
Take `OCCOCC#CCN1CCOCC1`: the inhibition was 0%.
Take `NC(=O)CSP(=O)(c1ccccc1)c1ccccc1`: the inhibition is 0%.
For `CC1(C)C(c2ccccc2)=NC(c2cccnc2)N1O` (stereo not given) the value was 0%; for `CCCCCCC(N)CC(=O)O` (stereo not given), 0%; for `CCN(CC)CCN=Cc1c(O)n(CCC2=CCCCC2)c(=O)[nH]c1=O`, 5%.
As to `CCN1c2nc3c(C)cccn3c(=O)c2CC2(C(=O)N(C)C(=O)N(C)C2=O)C1C` (stereo not given), the inhibition is 0%.
For `C=CCn1c(O)c(C=NCCN(C)C)c(=O)[nH]c1=O`, the inhibition was 0%.
For `Cc1ccccc1NC1=NCCCS1` the value was 3%; for `CN1CCC(N(C)c2ncnc3ccc(Br)cc23)CC1`, 0%; for `O=c1[nH]c(=O)n(Cc2ccccc2)c(O)c1C=NCCCO`, 8%.
On to `O=C1CC(N2CCC(n3c(=O)[nH]c4ccccc43)CC2)C(=O)N1c1ccc(F)cc1` (stereo not given), for which the inhibition was 5%.
As for `Cc1cc(NC(=O)COC(=O)c2c(C)nn(Cc3ccccc3)c2Cl)no1`, the figure is 0%.
Take `CN(C)c1cc(N)c2c(n1)CCC2` (tested in a mixture with another compound): the inhibition is 0%.
Consider `c1ccc(C2CC3CC(c4ccco4)N2O3)cc1` (stereo not given), for which the inhibition was 0%.
For `c1cncc(CNC2=NCCCCC2)c1` the value was 1%.
For `C=CCn1c(O)c(C(C)=NCc2cccnc2)c(=O)[nH]c1=O` the value was 0%.
Turning to `NCCc1ccc(O)cc1`, the inhibition was 0%.
As to `COc1ccc(C(=O)C(C)(C)NO)cc1`, the inhibition is 0%.
For `CCOC(=O)c1cccc([P+](=O)O)c1` the value was 0%.
For `O=C(CCCOc1ccc(Cl)cc1Cl)N1CCC2(CC1)OCCO2` the value was 0%; for `CCCCOc1ccc(CN2CCN(CCO)CC2)cc1`, 0%; for `CSc1ccc(CNC2CN3CCC2CC3)cc1` (stereo not given), 0%.
As for `CCCCn1c(O)c(C(C)=NCCc2ccccc2)c(=O)[nH]c1=O`, the figure is 0%; as for `O=C(c1sc2ccccc2c1Cl)N1CCC2(CC1)OCCO2`, 0%.
Regarding `N#Cc1ccccc1Cn1cc(C(=O)c2ccco2)c2ccccc21`, the inhibition is 0%.
For `COc1ccc(CC2C(=O)NC(=O)NC2=O)c(OC)c1` the value was 2%; for `CCCCn1c(O)c(C(CC)=Nc2cccc(C(=O)O)c2)c(=O)[nH]c1=O`, 0%; for `COc1cc(C2NCc3ccccc3-n3cccc32)ccc1O` (stereo not given), 0%.
As for `Cc1ccc(CS(=O)(=O)CCC(=O)N2CCC3(CC2)OCCO3)cc1`, the figure is 7%; as for `COc1cc(/C=N/n2cnnc2)ccc1OC(=O)N(C)C`, 6%; as for `CC#CP(=O)(OCC)C(O)(c1ccccc1)C(F)(F)F` (stereo not given), 0%.
Regarding `CCOC(=O)C(O)(c1ccc(N(CC)C(=O)OC)cc1)C(F)(F)F` (stereo not given), the inhibition was 0%.
For `CC(C)(C)C(O)C(Oc1ccc(Cl)cc1)n1cncn1` (stereo not given) the value was 9%.
For `COC(=O)c1c(C)n(Cc2ccc3c(c2)OCO3)c2ccc(O)cc12` the value was 6%.
